# Methyltransferases: Primary Screen for Target Class Profiling of Small Molecule Inhibitors of Methyltransferases; purified enzyme, MTase-Glo SAH luminescence; active compounds read low; calls only at 40 µM; actives 3.9% (n = 25,000); AID 1745853, 2022; call rule not given here
#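 Each enzyme was assayed with SAM and its substrate. SAH formation detected by MTase-Glo luminescence; single-point 40 uM screen[…].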
# MTase-Glo counter: detection enzyme interference, methyltransferase counter-screen. shares compounds with Methyltransferases. MTase-Glo coupled enzymes, SAH conversion luminescence, no MTase. Potency, µM (series often up to 57.3 µM), for inactives: at the highest dose activity change, negative = inhibition, actives largely listed as inhibitors. actives 6% (n = 180); active = well fitted inhibition curve with a large enough effect; also: potency is read from the fitted curve at half-maximal effect
# * hit, by the source's call; i = inactive; + = active, no number; [ ] = dose if it differs, or a comment. The sample as a whole holds a higher share of hits than the screen did. % is scaled to controls: 0 for no effect and ±100 for the full control effect.
SMILES,Methyltransferases,others
Cc1cccc(Cn2nc3n(CC(C)C)c(=O)c4ccccc4n3c2=O)c1,i,
CCCOc1ccc(CN2C(=O)c3c(C(=O)OC)ncn3CC2(C)C(=O)NCc2ccccc2)cc1 (stereo not drawn),i,
Cc1ccc(N2C(=O)c3cc(-c4ccccc4)nn3CC2(C)C(=O)NCc2ccccc2)cc1Cl (stereo not drawn),i,
CC(=O)NC1CC2(CCN(Cc3ccc(O)cc3)CC2)c2ccccc21 (stereo not drawn),+,MTase-Glo counter=2.0%
COc1ccc(-c2cc3n(n2)CC(C)(C(=O)NCc2ccccc2)N(CCc2ccco2)C3=O)cc1 (stereo not drawn),i,
CCNC(=O)N1C[C@@H](F)[C@@H](OCc2nc3ccc(F)cc3[nH]2)C1,i,
Cc1cnc(CCNC(=O)Cc2ccncc2)n1CC1CC1,i,
COc1ccc2nc([C@H]3CCN(C4CCCCC4)C3)[nH]c2c1,+,MTase-Glo counter=-5.3%[85.7 µM]
COc1ccc(-c2cc3n(n2)CC(C)(C(=O)NCc2ccccc2)N(Cc2cc(OC)ccc2OC)C3=O)cc1 (stereo not drawn),i,
O=C(Nc1ccccc1)c1cnc2c(c1)N(C(=O)Cc1ccc(O)cc1)CCC2,+,MTase-Glo counter=-5.5%[85.7 µM]
c1ccc(Nc2cc3c(cn2)NCCN(Cc2ccccn2)C3)cc1,i,
Cn1c(COc2cccc(CN3CCCC3)c2Cl)nnc1C1CC(N)C1 (stereo not drawn),+,MTase-Glo counter=-4.7%
CCCCC(=O)N(c1ccc(OC)cc1)S(=O)(=O)c1ccc2c(c1)n(C)c(=O)n2C,i,
Cc1cnc(CC2CCN(C(=O)Nc3ccc4c(c3)OCCO4)C2)n1C1CC1 (stereo not drawn),i,
COc1cccc(N2CCN(S(=O)(=O)c3cc4[nH]c(=O)[nH]c4cc3Br)CC2)c1,i,
Cn1cc(-c2ccncc2)cc1C(=O)N1CCN(c2ccc(F)cc2)CC1,i,
N#Cc1cc(CN2CCCC(C(=O)Nc3cccc(-c4ccc(F)cc4)c3)C2)c[nH]1 (stereo not drawn),+,MTase-Glo counter=-5.4%
COc1cccc([S+](=O)([O-])N2CCC23Cc2ccccc2NC3=O)c1 (stereo not drawn),i,
COc1ccc(CN2C(=O)c3cc4ccccc4n3CC2(C)C(=O)NC2CCCC2)cc1 (stereo not drawn),i,
CN1CCN(c2ncnc3c2CN(C2CCCCC2)C(=O)CN3C)CC1,i,
CN(C)Cc1nnc(C2CC(NC(=O)Cc3c(F)cccc3Cl)C2)n1C (stereo not drawn),i,
Cc1ccc(CNC(=O)Cn2nc3n(CCC(C)C)c(=O)c4ccccc4n3c2=O)cc1,i,
Cc1cnc(CCNC(=O)c2n[nH]c(=O)c3ccccc23)n1C1CCCCC1,+,MTase-Glo counter=-5.7%
C=Cc1ccc(Cn2nc3n(CCC)c(=O)c4ccc(C(=O)NC5CCCC5)cc4n3c2=O)cc1,i,
O=C1COc2ccc(N3CCOCC3)nc2CN1Cc1ccc(F)cc1,i,
SMILES,Methyltransferases,others
O=C(CCn1ccc2cc(S(=O)(=O)N3CCCC3)ccc21)NCc1ccc2c(c1)OCO2,i,
Nc1nc(NCc2ccc(Cl)cc2Cl)cc(C2CC(O)C2)n1 (stereo not drawn),+,MTase-Glo counter=-3.4%
CN1C(=O)c2cc(C(=O)NCCN3CCCC3)nn2CC1(C)C(=O)NC1CCCCC1 (stereo not drawn),i,
COc1ccccc1CNC(=O)C1c2c(n(C)c3ccccc23)SCC(=O)N1c1ccccc1OC (stereo not drawn),i,
O=c1c2ccccc2n2c(SCc3ccccc3F)nnc2n1Cc1ccc(F)cc1,i,
c1ccc(-c2cc3c(cn2)NCCN(Cc2ccccn2)C3)cc1,+,MTase-Glo counter=-5.2%[85.7 µM]
CN1C(=O)c2cc(C(=O)NCc3ccccn3)nn2CC1(C)C(=O)NCc1ccc(F)cc1 (stereo not drawn),i,
Cc1ccc(C(=O)C(C)n2nc3n(C)c(=O)c4ccc(C(=O)NC5CCCCC5)cc4n3c2=O)cc1C (stereo not drawn),i,
CCc1cccc(NC(=O)Cn2c(=O)oc3cc(S(=O)(=O)N4CC(C)CC(C)C4)ccc32)c1 (stereo not drawn),i,
O=C(CCc1ccccc1)N1CCNc2cnc(Nc3cccnc3)nc2C1,+,MTase-Glo counter=-1.2%[85.7 µM]
COc1ccc(-c2cc3n(n2)CC(C)(C(=O)NCc2ccccc2)N(C2CC2)C3=O)cc1 (stereo not drawn),i,
CCc1cc2c(cc3n2CC(C)(C(=O)NC2CCCCC2)N(c2ccc(OC)c(OC)c2)C3=O)s1 (stereo not drawn),i,
COc1ccc(CCN(C)CCc2ccc(OC)c(OC)c2)cc1OC,i,
Cn1cccc1CN1C[C@@H](CO)[C@H](c2ccncc2)C1,i,
COc1cccc(CCC(=O)N2CCC(OCC3CC3)C2)c1 (stereo not drawn),i,
COc1ccc(CNc2nc3c(S(=O)(=O)c4ccc(C)c(C)c4)nnn3c3ccccc23)cc1,i,
O=C(Nc1ccccc1)c1cc2n(n1)CCN(C(=O)COc1ccccc1)C2,i,
COC(=O)CNC(=O)NCCc1ncc(C)n1C1CCCC1,i,
Cc1ccc(CNC(=O)CCn2ccc3cc(S(=O)(=O)N4CCCCC4)ccc32)cc1,i,
CCCNC(=O)CCc1ccnc(N2CCCC2)c1,i,
